Assay outcomes deposited in PubChem by several laboratories.
Most compounds without a hit are left out; they make up all but 22% or so of the library.
CYP2C9 act: activators of human CYP2C9 | 96,000 compounds, 1.4% hits | activation factor at 5 µM | recombinant CYP2C9, luciferin-H conversion, luminescence; active compounds read high; factor 1 = untreated enzyme, 0 = blocked | P11712;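 active = activation factor of 2 or more for CYP2C9 at a 5 µM dose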;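 also: 0 = sulfaphenazole-blocked wells and 1 = vehicle-only wells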
CYP2C19 activ: activators of human cytochrome P450 2C19; P33261; 96,000 tested, under 10 active; recombinant CYP2C19, luciferin-H EGE luminescence; active compounds read high; 0 = fully inhibited enzyme, 1 = untreated enzyme; activation factor at 5 µM;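 active = activation factor of at least 2 at 5 µM in the primary screen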;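 also: 0 = wells with 2.5 mM tranylcypromine and 1 = vehicle-only wells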
Target sequence (P33261 whole entry, looked up): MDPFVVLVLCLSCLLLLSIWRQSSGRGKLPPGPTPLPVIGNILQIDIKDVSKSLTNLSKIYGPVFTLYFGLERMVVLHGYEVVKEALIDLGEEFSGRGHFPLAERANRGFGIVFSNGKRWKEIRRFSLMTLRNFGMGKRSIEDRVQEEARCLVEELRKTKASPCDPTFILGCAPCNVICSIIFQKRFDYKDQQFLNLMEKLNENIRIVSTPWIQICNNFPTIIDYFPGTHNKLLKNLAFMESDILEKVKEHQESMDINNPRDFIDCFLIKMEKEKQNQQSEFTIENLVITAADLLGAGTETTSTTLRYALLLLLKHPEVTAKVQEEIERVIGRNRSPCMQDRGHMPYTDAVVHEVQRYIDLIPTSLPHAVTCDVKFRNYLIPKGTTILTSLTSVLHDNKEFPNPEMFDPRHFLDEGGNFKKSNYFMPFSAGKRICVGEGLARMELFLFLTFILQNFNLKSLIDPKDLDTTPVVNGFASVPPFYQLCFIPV
CYP2C9 inhib: inhibitors of human CYP2C9; P11712; inhibition, % at 5 µM; AID 777; CYP2C9 Supersomes, luciferin-H conversion, luminescence; 96,000 compounds, 20% hits;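 active = blocking of liver enzyme CYP2C9 beyond about 50% at 5 µM, limit read from the data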
CYP2C19 inh: inhibitors of human CYP2C19; AID 778; P33261; 96,000 compounds, 21% hits; CYP2C19 Supersomes, luciferin-H EGE luminescence, 30 min; inhibition, % at 5 µM;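 active = CYP2C19 inhibition above a set limit at 5 µM in the primary screen, cut at about 50% in these data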;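 also: plate controls were negative control wells for no effect and 2.5 mM tranylcypromine positive control for full effect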
Measles CPE: protection of cells from measles virus; protection (pct of control), % at 4 µM; Measles virus-infected cells, CPE protection, absorbance; 140,000 compounds, 1.5% hits; in the data active = protection mostly above about 24%, no sharp cut-off; inactive = mostly below about 26%
* = called active by the depositor; nt = not tested or not shown.

SMILES	CYP2C9 act	CYP2C19 activ	CYP2C9 inhib	CYP2C19 inh	Measles CPE
COc1ccc(N2CCN(C(=N)/C(C(C)=O)=C(\C)O)CC2)cc1	1.1	1.2	-14	-19	13
CCCn1c(-c2cccnc2Cl)nc2cc(Cl)c(Cl)cc21	0.4	0.6	56*	39	4
Cc1noc(C)c1CN(C(=S)NC1CC1)c1ccccc1	nt	nt	nt	nt	12
CC1(c2ccc(Cl)c(Cl)c2)NC(=S)N2C1NC(=S)N2c1ccccc1 (centres undefined)	0.6	0.2	37	78*	14
CC(C)(C)C1=C(C#N)C(c2ccc3c(c2)OCO3)C(C#N)=C(N)O1 (centres undefined)	0.1	0.1	90*	89*	3
O=C(NC1CCCCNC1=O)c1ccc(Cl)cc1 (centres undefined)	0.5	1.1	52*	-14	17
O=C(Oc1ccccc1C(=O)Oc1ccccc1)c1ccco1	0.5	0.6	47	38	13
Cc1ccc(C2CC(=O)NC(SCC(=O)Nc3nccs3)=C2C#N)cc1 (centres undefined)	0.3	0.7	65*	28	5
Cc1ccc(NC(=O)Nc2nnc(Cc3ccc([N+](=O)[O-])cc3)s2)cc1	nt	nt	nt	nt	21
CCN(CC)c1ccc(-c2nnc(SCC(=O)Nc3ccccc3C#N)n2-c2ccccc2)cc1	0.3	0.5	74*	52*	4
CCOc1ccc(NC(=O)CC(c2ccccc2)c2ccc(F)cc2)cc1 (centres undefined)	nt	nt	nt	nt	2
Cc1ccc(S(=O)(=O)N2CCCC(c3nc(-c4ccc(C)o4)no3)C2)cc1 (centres undefined)	0.2	0.1	83*	90*	52
CC1(C)NC(=O)N(c2ccccc2Cl)C1(C)NO (centres undefined)	0.9	0.8	8	24	5
Cc1ccc(S(=O)(=O)N2CCN(S(=O)(=O)N3CCOCC3)CC2)c(C)c1	1.4	0.5	-37	49	17
CCCc1nc2oc3c(NCC4CCCO4)ncnc3c2c2c1COC(C)(C)C2 (centres undefined)	0.5	0.6	52*	38	19
Clc1ccc2nc(SCc3nnc(-c4ccccc4)o3)[nH]c2c1	0.2	0.1	76*	86*	11
CSc1nc(-c2ccccc2)c(-c2ccccc2)[nH]1	1.1	1.1	-14	-15	3
COc1cccc(C2C=C(c3ccc(OC)cc3OC)Nc3nnnn32)c1 (centres undefined)	0.2	0.4	77*	58*	1
Cc1ccc(/C=N/n2c(COc3ccccc3)n[nH]c2=S)s1	0.2	0.9	77*	15	5
CCc1sc(NS(C)(=O)=O)nc1-c1ccccc1	0.8	0.9	18	10	3
Cc1ncc(S(=O)(=O)c2ccccc2)c(-c2ccccc2)n1	0.7	0.5	27	46	11
CNCC(O)Cn1c(C(F)(F)F)nc2ccccc21 (centres undefined)	nt	nt	nt	nt	15
O=C(Nc1nnc(SCc2ccc(Cl)cc2)s1)C1CCCO1 (centres undefined)	0.3	0.5	73*	49	14
COc1cc(C(=O)Nc2cnc(NC(=O)C(C)C)cc2C)cc(OC)c1OC	nt	nt	nt	nt	3
CCN(C(=O)c1cc2cccc(OC)c2oc1=O)C1CCCCC1	nt	nt	nt	nt	4
SMILES	CYP2C9 act	CYP2C19 activ	CYP2C9 inhib	CYP2C19 inh	Measles CPE
Cn1c(OCc2ccc3c(c2)OCO3)nc2c1c(=O)n(Cc1ccc(Cl)c(Cl)c1)c(=O)n2C	0.2	0.6	80*	36	10
CSc1nc(N)c2c3c(sc2n1)COC(C(C)C)C3 (centres undefined)	0.9	0.1	12	94*	4
Cc1ccccc1C(=O)NNC(=O)c1ccc(F)cc1	1.1	0.4	-14	62*	9
O=c1c(-c2ccnn2-c2ccc(F)cc2)cnc2n1CCS2	0.9	0.2	8	79*	11
O=C(CCN1CCOCC1)Nc1c(-c2ccccc2)c2cc(Br)ccc2[nH]c1=O	0.9	0.9	5	10	5
O=C(NCCN1Cc2ccccc2C1=O)c1cccs1	0.8	0.2	22	77*	17
O=C(NCCC1=CCCCC1)c1ccc(Br)o1	0.4	0.1	59*	90*	4
COc1ccc(-c2nn3c(-c4ccco4)nnc3s2)cc1OC	0.8	0.8	18	16	6
O=C(Cn1c(=O)sc2ccccc21)Nc1ccc(S(=O)(=O)N2CCCCC2)cc1	nt	nt	nt	nt	11
COc1cc(OC)cc(-c2nc3ccccc3c(=O)n2OC(=O)c2ccc(C)c(C)c2)c1	nt	nt	nt	nt	19
c1ccc2c(N3CCCCCC3)nc(-c3ccncc3)nc2c1	0.2	0.2	80*	76*	11
N#CC1=C2SCC(O)(c3ccccc3)N2C(=O)CC1c1cccs1 (centres undefined)	0	0.2	99*	82*	13
CC1=C(C(=O)NC(C)C)C2(CCC(C)CC2)OC1=O (centres undefined)	nt	nt	nt	nt	9
CCOCCCNC(=O)CN(Cc1ccc(Cl)cc1)S(C)(=O)=O	1	0.9	-4	13	5
CCn1c(-c2ccccc2Cl)nn(CC(=O)Nc2ccccc2C)c1=S	1	0.5	-1	51*	16
Cc1ccc2oc(=O)cc(/C=C/c3ccccc3)c2c1	nt	nt	nt	nt	17
O=C(CN1C(=O)COc2ccccc21)c1cccc(Cl)c1	0.1	0	93*	99*	12
Cc1sc2ncnc(Sc3ccccc3C(=O)Nc3ccccc3Cl)c2c1C	nt	nt	nt	nt	12
CC(NC(=O)CCC1COc2ccccc2O1)c1ccccc1 (centres undefined)	0.9	0.5	7	51*	10
COc1ccc(S(=O)(=O)NNC(=O)c2csc(-n3nc(C)cc3C(F)(F)F)n2)cc1OC	0.5	0.9	54*	14	16
CC(C)(CNc1ccc([N+](=O)[O-])cc1Cl)CNS(C)(=O)=O	0.6	0.5	44	55*	37
O=C(c1cccs1)N1CCN(Cc2ccccc2)CC1	nt	nt	nt	nt	4
C/C(NC1CCCCC1)=C(/C#N)C(=O)NCCN1CCOCC1	0.9	0.9	8	7	13
COC(=O)c1ccc(CSc2nnc(C)s2)cc1	0.8	0.5	20	49	11
CCc1cccc2c(C(=O)COC(=O)c3ccccc3)c[nH]c12	nt	nt	nt	nt	28*
Cc1cc2n(n1)C(c1sccc1C)Nc1c(C)cccc1-2 (centres undefined)	0.7	0.6	29	43	23
CCOC(=O)c1c(C)[nH]c(C)c1C(=O)CSc1nnc(-c2cc(OC)c(OC)c(OC)c2)o1	0.7	0.8	26	15	3
COc1cc(CNCc2ccccn2)ccc1OCC(N)=O	1	0.9	-3	8	17
Cc1ccc(C(=O)NNC(=O)CSc2nnc(-c3ccccc3)n2Cc2ccccc2)cc1	nt	nt	nt	nt	7
